The whole screen tested about 5,500 compounds, of which about 2,000 (36%) were called active. About 18% were inconclusive and are not listed. Some of the results follow. Values without a mark were called inactive. Cut-off read from the data, not from the text of the source: active = normalized growth mostly below about 0.91 (no sharp cut-off); inconclusive = no clear call, values can overlap the other calls; inactive = mostly above about 0.92.
Test: chemical genetic growth profiling, strain panel (AID 1159580);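 note: tested at 20 µM; growth read once vehicle control cultures reached saturation at 30 °C; 1 = growth at the plate median or of vehicle wells; lower values mean less growth of the strain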
Details: S. cerevisiae deletion strains, growth OD
[1] = locus YDL101C, strain DUN1, hits give low values
[2] = locus YHR030C, strain SLT2, hits give low values
[3] = locus YMR307W, strain GAS1, hits give low values
[4] = locus YAR019C, strain CDC15, hits give low values
[5] = locus YBL105C, strain PKC1, hits give low values
[6] = locus YBR135W, strain CKS1, hits give low values
[7] = locus YBR136W, strain MEC1, hits give low values
[8] = locus YBR160W, strain CDC28, hits give low values
[9] = locus YDL017W, strain CDC7, hits give low values
[10] = locus YDL028C, strain MPS1, hits give low values
[11] = locus YDL108W, strain KIN28, hits give low values
[12] = locus YDL132W, strain cdc53, hits give low values
[13] = locus YDL214C, strain PRR2, hits give low values
[14] = locus YDR052C, strain DBF4, hits give low values
[15] = locus YDR054C, strain cdc34, hits give low values
[16] = locus YDR226W, strain ADK1, hits give low values
[17] = locus YDR477W, strain SNF1, hits give low values
[18] = locus YER123W, strain YCK3, hits give low values
[19] = locus YER133W, strain GLC7, hits give low values
[20] = locus YFL009W, strain cdc4, hits give low values
[21] = locus YFL029C, strain CAK1, hits give low values
[22] = locus YFR003C, strain YPI1, hits give low values
[23] = locus YFR019W, strain FAB1, hits give low values
[24] = locus YFR028C, strain CDC14, hits give low values
[25] = locus YGR040W, strain KSS1, hits give low values
[26] = locus YGR052W, strain FMP48, hits give low values
[27] = locus YGR092W, strain DBF2, hits give low values
[28] = locus YHR079C, strain IRE1, hits give low values
[29] = locus YHR082C, strain KSP1, hits give low values
[30] = locus YHR205W, strain SCH9, hits give low values
[31] = locus YIL147C, strain SLN1, hits give low values
[32] = locus YJL095W, strain BCK1, hits give low values
[33] = locus YJL128C, strain PBS2, hits give low values
[34] = locus YJL157C, strain FAR1, hits give low values
[35] = locus YJR016C, strain ILV3, hits give low values
[36] = locus YJR066W, strain TOR1 (second series), hits give low values
[37] = locus YJR066W, strain TOR1, hits give low values
[38] = locus YKL048C, strain ELM1, hits give low values
[39] = locus YKL067W, strain YNK1, hits give low values
[40] = locus YKL101W, strain HSL1, hits give low values
[41] = locus YKL193C, strain SDS22, hits give low values
[42] = locus YKL203C, strain TOR2, hits give low values
[43] = locus YLR113W, strain HOG1, hits give low values
[44] = locus YLR133W, strain CKI1, hits give low values
[45] = locus YLR403W, strain SFP1, hits give low values
[46] = locus YML070W, strain DAK1, hits give low values
[47] = locus YMR001C, strain CDC5, hits give low values
[48] = locus YMR205C, strain PFK2 (second series), hits give low values
[49] = locus YMR277W, strain FCP1, hits give low values
[50] = locus YNL006W, strain LST8, hits give low values
[51] = locus YNL020C, strain ARK1, hits give low values
[52] = locus YNL161W, strain CBK1, hits give low values
[53] = locus YNL183C, strain NPR1, hits give low values
[54] = locus YNL207W, strain RIO2, hits give low values
[55] = locus YNL222W, strain SSU72, hits give low values
[56] = locus YNL307C, strain MCK1 (second series), hits give low values
[57] = locus YOL078W, strain AVO1, hits give low values
[58] = locus YOL136C, strain PFK27, hits give low values
[59] = locus YOR061W, strain CKA2, hits give low values
[60] = locus YOR119C, strain RIO1, hits give low values
[61] = locus YOR231W, strain MKK1, hits give low values
[62] = locus YOR329C, strain SCD5, hits give low values
[63] = locus YPL031C, strain PHO85, hits give low values
[64] = locus YPL153C, strain RAD53, hits give low values
[65] = locus YPL204W, strain HRR25, hits give low values
[66] = locus YPL209C, strain IPL1, hits give low values
[67] = locus YPL256C, strain CLN2, hits give low values
[68] = locus YPR025C, strain CCL1, hits give low values
[69] = locus YPR106W, strain ISR1, hits give low values
[70] = locus YPR111W, strain DBF20, hits give low values
[71] = strain NNK1, hits give low values
[72] = strain TSCII, hits give low values

For `CSc1c(C#N)c(-c2cccs2)nn1C`, the normalized growth (locus YAL013W, strain DEP1, hits give low values) was 0.934, the normalized growth (locus YBR229C, strain ROT2, hits give low values) was 0.935 and the normalized growth [1] was 0.934. For the same compound, the normalized growth (locus YDR150W, strain NUM1, hits give low values) was 0.86, the normalized growth (locus YEL061C, strain CIN8, hits give low values) was 0.924 and the normalized growth (locus YGR078C, strain PAC10, hits give low values) was 0.913 (active). For the same compound, the normalized growth [2] was 0.505 (active), the normalized growth (locus YHR087W, strain rtc3, hits give low values) was 0.898 (active) and the normalized growth (locus YJL187C, strain SWE1, hits give low values) was 1.02. The normalized growth (locus YJR043C, strain POL32, hits give low values) was 0.978, the normalized growth (locus YJR075W, strain HOC1, hits give low values) was 0.89 (active) and the normalized growth (locus YLR039C, strain RIC1, hits give low values) was 0.87. For the same compound, the normalized growth (locus YLR058C, strain SHM2 (second series), hits give low values) was 0.92 (active), the normalized growth (locus YLR085C, strain ARP6, hits give low values) was 0.784 and the normalized growth (locus YLR262C, strain YPT6, hits give low values) was 0.879. It also gave a normalized growth (locus YML094W, strain GIM5, hits give low values) of 0.911, a normalized growth (locus YMR219W, strain ESC1, hits give low values) of 0.945 and a normalized growth (locus YMR263W, strain SAP30, hits give low values) of 0.949. For the same compound, the normalized growth [3] was 0.983, the normalized growth (locus YNL153C, strain GIM3, hits give low values) was 0.959 and the normalized growth (locus YNL298W, strain CLA4 (second series), hits give low values) was 0.804 (active). The normalized growth (locus YNL322C, strain KRE1, hits give low values) was 0.931 (active), the normalized growth (locus YNR030W, strain Alg12, hits give low values) was 0.859 (active) and the normalized growth (locus YPL055C, strain LGE1, hits give low values) was 0.917. For the same compound, the normalized growth (locus YPL241C, strain CIN2, hits give low values) was 0.886 and the normalized growth (locus YPR135W, strain CTF4, hits give low values) was 0.509 (active).
In the case of `CSc1cc(-c2ccncc2)nc(-c2cccs2)c1`, the normalized growth [4] is reported as 0.953, the normalized growth [5] is reported as 0.964 and the normalized growth [6] is reported as 0.957. For the same compound, the normalized growth [7] was 0.961, the normalized growth [8] was 0.952 and the normalized growth [9] was 0.959. For the same compound, the normalized growth [10] was 0.965, the normalized growth [1] was 0.971 and the normalized growth [11] was 0.96. The normalized growth [12] was 0.961, the normalized growth [13] was 0.965 and the normalized growth [14] was 0.965. The normalized growth [15] was 0.957, the normalized growth [16] was 0.951 and the normalized growth [17] was 0.941. The normalized growth [18] was 0.928, the normalized growth [19] was 0.927 and the normalized growth [20] was 0.975. It also gave a normalized growth [21] of 0.952, a normalized growth [22] of 0.96 and a normalized growth [23] of 0.965. It also gave a normalized growth [24] of 0.952, a normalized growth [25] of 0.928 and a normalized growth [26] of 1.05. For the same compound, the normalized growth [27] was 0.89, the normalized growth [2] was 1.03 and the normalized growth [28] was 0.953. The normalized growth [29] was 1.02, the normalized growth [30] was 0.997 and the normalized growth [31] was 0.962. For the same compound, the normalized growth [32] was 0.982, the normalized growth [33] was 0.963 and the normalized growth [34] was 0.938. For the same compound, the normalized growth [35] was 0.985, the normalized growth [36] was 0.95 and the normalized growth [37] was 0.993. For the same compound, the normalized growth [38] was 0.966, the normalized growth [39] was 0.951 and the normalized growth [40] was 0.961. It also gave a normalized growth [41] of 0.958, a normalized growth [42] of 1 and a normalized growth [43] of 0.92. For the same compound, the normalized growth [44] was 0.962, the normalized growth [45] was 1.01 and the normalized growth [46] was 0.929. It also gave a normalized growth [47] of 0.964, a normalized growth [48] of 0.963 and a normalized growth [49] of 0.961. It also gave a normalized growth [50] of 0.969, a normalized growth [51] of 0.954 and a normalized growth [52] of 0.952. It also gave a normalized growth [53] of 0.97, a normalized growth [54] of 0.945 and a normalized growth [55] of 0.951. The normalized growth [56] was 0.952, the normalized growth [57] was 0.96 and the normalized growth [58] was 0.956. The normalized growth [59] was 0.963, the normalized growth [60] was 0.984 and the normalized growth [61] was 0.921. It also gave a normalized growth [62] of 0.966, a normalized growth [63] of 0.927 and a normalized growth [64] of 0.925. For the same compound, the normalized growth [65] was 0.951, the normalized growth [66] was 0.954 and the normalized growth [67] was 0.939. For the same compound, the normalized growth [68] was 0.963, the normalized growth [69] was 0.959 and the normalized growth [70] was 0.947. For the same compound, the normalized growth [71] was 0.965 and the normalized growth [72] was 0.951.
`NCC(CP(=O)(O)O)c1ccc(Cl)cc1` (centres undefined) showed a normalized growth (locus YAL040C, strain CLN3, hits give low values) of 1.04, a normalized growth (locus YCL061C, strain MRC1 (second series), hits give low values) of 0.978 and a normalized growth (locus YDR363W, strain ESC2, hits give low values) of 0.99. The normalized growth (locus YER002W, strain NOP16, hits give low values) was 0.991, the normalized growth (locus YGR229C, strain SMI1, hits give low values) was 0.963 and the normalized growth [3] was 0.995. For the same compound, the normalized growth (locus YNL128W, strain TEP1, hits give low values) was 0.987, the normalized growth (locus YNL175C, strain NOP13, hits give low values) was 0.986 and the normalized growth (locus YNL197C, strain WHI3, hits give low values) was 0.998. The normalized growth (locus YNL224C, strain SQS1, hits give low values) was 1 and the normalized growth (locus YOR083W, strain WHI5 (second series), hits give low values) was 0.98.
`CC(C)c1ccc(NCC(O)CSc2ccccc2)cc1` (centres undefined) gave a normalized growth [4] of 0.956, a normalized growth [5] of 0.957 and a normalized growth [6] of 0.952. For the same compound, the normalized growth [7] was 0.952, the normalized growth [8] was 0.966 and the normalized growth [9] was 0.969. It also gave a normalized growth [10] of 0.955, a normalized growth [1] of 0.951 and a normalized growth [11] of 0.943. It also gave a normalized growth [12] of 0.948, a normalized growth [13] of 0.808 and a normalized growth [14] of 0.974. It also gave a normalized growth [15] of 0.947, a normalized growth [16] of 0.983 and a normalized growth [17] of 0.805. It also gave a normalized growth [18] of 0.755, a normalized growth [19] of 0.796 and a normalized growth [20] of 0.952. The normalized growth [21] was 0.952, the normalized growth [22] was 0.959 and the normalized growth [23] was 0.928. It also gave a normalized growth [24] of 0.957, a normalized growth [25] of 0.801 and a normalized growth [26] of 0.717. For the same compound, the normalized growth [27] was 0.696, the normalized growth [2] was 0.655 (active) and the normalized growth [28] was 0.7. For the same compound, the normalized growth [29] was 0.733, the normalized growth [30] was 0.756 and the normalized growth [31] was 0.952. It also gave a normalized growth [32] of 0.708, a normalized growth [33] of 0.968 and a normalized growth [34] of 0.845. It also gave a normalized growth [35] of 0.962, a normalized growth [36] of 0.819 and a normalized growth [37] of 0.786. The normalized growth [38] was 0.731 (active), the normalized growth [39] was 0.834 and the normalized growth [40] was 0.746. For the same compound, the normalized growth [41] was 0.944, the normalized growth [42] was 0.814 and the normalized growth [43] was 0.405 (active). It also gave a normalized growth [44] of 0.843, a normalized growth [45] of 0.842 and a normalized growth [46] of 0.766. It also gave a normalized growth [47] of 0.956, a normalized growth [48] of 0.815 and a normalized growth [49] of 0.953. It also gave a normalized growth [50] of 0.962, a normalized growth [51] of 0.812 and a normalized growth [52] of 0.963. It also gave a normalized growth [53] of 0.64, a normalized growth [54] of 0.951 and a normalized growth [55] of 0.953. For the same compound, the normalized growth [56] was 0.802, the normalized growth [57] was 0.958 and the normalized growth [58] was 0.781. The normalized growth [59] was 0.856, the normalized growth [60] was 0.761 and the normalized growth [61] was 0.634. It also gave a normalized growth [62] of 0.964, a normalized growth [63] of 0.74 and a normalized growth [64] of 0.741. The normalized growth [65] was 0.696, the normalized growth [66] was 0.964 and the normalized growth [67] was 0.621 (active). For the same compound, the normalized growth [68] was 0.957, the normalized growth [69] was 0.94 and the normalized growth [70] was 0.936. For the same compound, the normalized growth [71] was 0.913 and the normalized growth [72] was 0.954.

— PubChem BioAssay AID1159580 (chemical genetic matrix, 2015)
